Source: PubChem
MPTP block: permeability transition pore inhibition; isolated mouse mitochondria, Ca2+ swelling absorbance, 30 min; inhibition, % at 10 µM; 360,000 tested, 1.4% active; AID 602449;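 active means inhibition of 50% or more, scaled per plate between neutral and stimulator controls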;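 further: 0% = DMSO wells given calcium and 100% = 1 mM EGTA wells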
FAS TE block: blocks the thioesterase domain of human fatty acid synthase | 360,000 tested, 0.67% active | AID 602261 | inhibition, % at 15 µM | P49327 | recombinant FAS-TE, OMFH fluorogenic substrate, fluorescence endpoint;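 active means compounds whose normalised, plate-corrected inhibition of enzyme fluorescence in the single-dose primary screen is 50% or more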;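 further: 0% = DMSO with enzyme and 100% = substrate without enzyme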
NR3A LBD binder: modulates the human NR3A ligand-binding domain. 340,000 tested, 2.5% active. AID 1259313. NR3A LBD differential scanning fluorimetry, Tm shift; 0% = protein alone, 100% = glycine-bound protein. Tm shift relative to glycine control, % at 25 µM;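 active means melting temperature shift of at least 10% of the positive control shift, at one fixed dose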
rCAG RNA binder: binds r(CAG) RNA repeats. r(CAG) RNA repeat, TO-PRO-1 dye displacement fluorescence. inhibition, % at 3 µM. 370,000 tested, 1.3% active. AID 651821;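 active means inhibition above the plate cutoff, the mean of all test compounds on that plate plus 3 SD, cut at about 35% in these data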;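 further: 0% = DMSO alone and 100% = 100 µM mitoxantrone as full dye displacement; higher means more dye released from RNA so lower well fluorescence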
Myeloid diff 2: promotes myeloid progenitor differentiation. ER-HoxA9 myeloid progenitors, lysozyme-GFP differentiation, flow cytometry. calls only at 10 µM. 360,000 tested, 1% active. AID 624256;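 active means normalized GFP-positive differentiation at or above the plate's own cutoff, the solvent-only control mean plus 3 SD; inconclusive means no clear call, values can overlap the other calls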;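 further: cells exposed to compound for four days before flow analysis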
* = called active by the depositor; i = inactive; u = inconclusive; x = no result shown; + = active, no number. The list is not random: actives were taken first. Their share in the collection is about 5.7%.

SMILES	MPTP block	FAS TE block	NR3A LBD binder	rCAG RNA binder	Myeloid diff 2
O=C(/C=C/c1ccc2c(c1)OCO2)Nc1nc2ccccc2s1	4	-4	14*	0	i
Cc1ccc(C(=O)NC2CCCCN(Cc3ccc(Cl)cc3)C2=O)c(C)c1 (stereo not given)	x	x	x	0	x
Nc1nc(N)c2c(ccc3c2ccn3Cc2cccc([N+](=O)[O-])c2)n1	7	31	x	14	+
COc1ccc(S(=O)(=O)c2c(O)cc(C)c(NS(=O)(=O)c3ccccc3)c2C)cc1	2	24	-5	5	i
Cc1onc(-c2ccccc2)c1C(=O)N/N=C/c1cc2c(cc1Cl)OCO2	0	15	-9	0	i
COC(=O)[C@]12C[C@H](CC(=O)N3CCN(C(=O)c4ccco4)CC3)C(=O)N(Cc3ccccc3)C1=C[C@H](C1CCCC1)O[C@@H]2C	x	x	x	4	x
CC1CN(C(=O)c2ccc(-c3cccc(C(F)(F)F)c3)o2)CC(C)O1 (stereo not given)	0	4	2	-6	i
COc1ccc(S(=O)(=O)Nc2ccc3c(c2)C(=O)N([C@@H](C)CO)C[C@@H](C)[C@H](CN(C)C(=O)CCCN(C)C)OCCCC[C@H](C)O3)cc1	-1	-7	x	7	i
C=CCC(C=C)S(=O)(=O)c1ccc(C)cc1 (stereo not given)	-1	-4	-1	-1	+
O=C(CN1CCN(Cc2ccccc2Cl)CC1)N/N=C\c1ccccc1F	x	x	x	0	x
O=C(Nc1ccc2ncccc2c1)c1ccccc1Br	0	5	18*	x	i
CCc1nnc(NS(=O)(=O)c2ccc(N3C(=O)c4ccccc4C3=O)cc2)s1	2	-11	-1	18	i
C=CCCC1CN(Cc2ccc(OC)cc2)S(=O)(=O)c2c(cccc2N2CCCCC2)O1 (stereo not given)	x	x	x	2	x
COc1ccc2c(c1)c1ncn(CCN3CCCC3)c(=O)c1n2C	0	-7	0	4	i
CN(Cc1c(C(=O)N/N=C/c2ccccc2F)nnn1-c1nonc1N)c1ccccc1	-1	24	12*	2	i
CCSC1=N/C(=C\c2ccc(C(=O)O)cc2)C(=O)S1	-2	-4	20*	2	i
O=C(C(=O)N1CCN(S(=O)(=O)c2ccc(Cl)cc2)CC1)c1cccc(C(F)(F)F)c1	x	x	x	1	x
O=C(COC(=O)c1cc[n+]([O-])cc1)NC(=O)c1ccc(OC(F)F)cc1	-2	-6	5	6	i
S=c1[nH]nc(-c2ccc(Br)cc2)n1Cc1ccccc1	4	4	14*	12	i
Cc1ccc(NC(=O)CS(=O)CC(=O)Nc2ccc3c(c2)OCO3)cc1Cl (stereo not given)	4	3	30*	16	i
Cc1ccc(/C=C2/NC(=O)N(Cc3ccccc3F)C2=O)s1	4	-38	0	5	+
Cc1sc2ncnc(N3CCC(C(=O)Nc4ccc(OC(F)F)c(Cl)c4)CC3)c2c1C	8	37	10*	7	i
CN(c1cccc(Cl)c1)S(=O)(=O)c1cccc(C(=O)NCc2ccncc2)c1	5	-1	-2	2	i
COc1cccc(-c2c(C(=O)N/N=C(\C)c3ccc(Cl)s3)nnn2-c2nonc2N)c1	-2	5	11*	4	i
CN(CCO)c1ccc(C=NNc2ccc([N+](=O)[O-])cc2S(=O)(=O)Nc2ccccc2C(=O)O)cc1	16	34	26*	91*	i
SMILES	MPTP block	FAS TE block	NR3A LBD binder	rCAG RNA binder	Myeloid diff 2
CCCN1CCc2c(sc(NC(=O)c3ccc(S(=O)(=O)N4CCN(C(=O)OCC)CC4)cc3)c2C(N)=O)C1	0	-95	-3	-7	+
Oc1cc(OCc2ccccc2)ccc1-c1[nH]ncc1-c1ccccc1	20	-36	17*	8	i
COc1ccc(-c2cc(C(=O)NN=Cc3ccccc3F)[nH]n2)cc1	x	x	x	3	x
COc1ccc(-c2nc3ccc(Cl)cn3c2Cc2ccccc2C(F)(F)F)cc1OC	1	8	x	42*	i
CC(C)CCC(O)(CCC(C)C)C(=O)NNc1ccccc1	1	-2	0	0	+
C=CC[C@H]1c2ccccc2[C@H]2N3N=Cc4ccccc4[C@H]3[C@H](CCCC)C(=O)N2N1C(=O)NCc1ccccc1	x	x	x	4	x
Cc1ccc2nc(-c3ccc(NC(=O)Cc4cccs4)cc3)[nH]c2c1	0	-7	34*	13	i
CCOC(=O)/C(=C/C=C1\Sc2cc(C)c(C)cc2N1CC)C(C)=O	-3	-141	2	-41	+
Cc1ccc(NS(=O)(=O)c2ccc(C(=O)NCc3ccccn3)cc2)cc1	0	6	14*	3	i
c1cc(-c2cc3c(o2)CCCC3OCCN2CCOCC2)cs1 (stereo not given)	0	-11	x	2	i
COCCCNC(=O)c1ccc2c(=O)n(Cc3ccc(Cl)cc3)c(=S)[nH]c2c1	2	-5	0	-1	i
CC(=O)Nc1ccc(S(=O)(=O)N(C)CC(=O)OCC(=O)NNC(=O)c2ccccc2F)cc1	0	-4	18*	1	i
CN(Cc1c(C(=O)N/N=C/c2ccc(O)cc2)nnn1-c1nonc1N)c1ccccc1	-1	2	24*	11	i
Nc1nc(N)c(C=Nc2ccc(Br)cc2)c(Nc2ccc(Br)cc2)n1	2	41	51*	20	i
N#Cc1ccc(OCC(=O)N[C@@H](Cc2ccccc2)c2nc3ccccc3[nH]2)cc1	x	x	x	-2	x
Cc1ccc(NCC(=O)N/N=C/c2ccc(-c3cccc(C(F)(F)F)c3)o2)cc1	2	13	25*	10	i
O=S1(=O)N[C@@H](Cc2ccccc2)COc2cccc(NCCCN3CCOCC3)c21	x	x	x	-1	x
Cc1ccc(NC(=O)Cn2nnc(-c3ccccc3NC(=O)c3cccs3)n2)cc1	2	5	20*	1	u
Cc1cc(S(=O)(=O)NCc2ccccc2)ccc1OCC(=O)NCc1ccncc1	-1	-4	13*	-2	i
O=C1C(Oc2ccccc2)C(c2ccc3c(c2)OCO3)N1CCc1ccc(F)cc1 (stereo not given)	-1	18	13*	0	i
Cc1cc(C)cc(NC(=O)CCc2c(C)nn(-c3ccc(N4CCOCC4)nn3)c2C)c1	0	-1	-1	-5	i
CCCCC1O[C@@H](C)[C@@H]2CN3CCc4c([nH]c5ccccc45)[C@@H]3C[C@@H]2N1C (stereo not given in full)	x	x	x	0	x
N#C/C(=C\c1ccc(-c2cccc([N+](=O)[O-])c2)o1)C(=O)N1CCOCC1	-2	8	4	3	i
O=C(CCN1C(=O)/C(=C/c2cccs2)SC1=S)Nc1cccc(O)c1	-1	17	11*	13	u
FC(F)(F)c1cc(Cl)c2nc(-c3ccccc3)c(Cc3cccc(Cl)c3)n2c1	2	19	x	41*	i
SMILES	MPTP block	FAS TE block	NR3A LBD binder	rCAG RNA binder	Myeloid diff 2
c1ccc(-c2cn(-c3ccccc3)c3[n+]2CCS3)cc1	-4	-8	-1	1	+
CC1=CC(C)C(C[N+]2(C)CCCCC2)C(C)C1 (stereo not given)	0	-5	1	-5	i
COc1ccc(OC)c(-c2csc(NC(=O)CSc3nnnn3C)n2)c1	2	-6	1	6	i
Cc1ccnc(NC(=O)CCC(=O)N(CC(=O)NCC2CCCO2)Cc2ccc(F)cc2)c1 (stereo not given)	-1	-4	11*	-8	i
COC(=O)C1=C(C)N(Cc2cccc(C(F)(F)F)c2)C(=NCc2cc(OC)c(OC)c(OC)c2)NC1c1cccc(C(F)(F)F)c1 (stereo not given)	x	x	x	2	x
CCN(CC)S(=O)(=O)c1cccc(C(=O)N[C@H](C(=O)Nc2nc3ccccc3s2)C(C)C)c1	5	-18	2	-1	i
